This is an account of results in PubChem BioAssay (NCATS).

Where “and” joins values, the source holds several entries; their conditions need not be identical. Equal entries are not always repeated. Records with an inconclusive call do not appear. Calls of active or inactive are those of the source. Unless noted, calls come from the whole dose curve; as a rule, active = well fitted curve in the direction sought with a large enough effect; inconclusive = small, poorly fitted or top-dose-only effect, or another doubt; inactive = no such curve, though single readings can be large; an effect the other way counts as inactive or inconclusive.

Test [1] can be described thus: Cellular Toxicity (caspase-3) Jurkat (AID 655).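 Note: cells exposed to compound for 16 h at 37 °C before reading.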 Conditions: Jurkat caspase-3 activation, luminescence, DMSO = 0%, tamoxifen = 100%; at 92.2 µM (top of the series). The method in brief:
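Jurkat cells (5000/well) in complete medium were treated with compounds for 16 hr at 37 °C, then Caspase-Glo 3/7 luminescence was read after 20 min at room temperature. Data normalized to DMSO (basal) and 100 uM tamoxifen (100%); AC50 from Hill fit.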

Test [2] can be described thus: Cell Viability - LYMP2-001 (AID 921).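 Note: 0% = DMSO only and full inhibition = tetraoctylammonium bromide control wells; nearly all actives have a fitted effect of over 70% in size.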 The essentials: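 Human lymphoblastoid cells (Coriell), 2500 per well, were preincubated 5 hr at 37 C, then exposed to compounds in complete medium for 24 hr at 37 C. Cellular ATP was read by CellTiter-Glo luminescence; AC50 from Hill fits of concentration-response data.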
Test [3] in a line: MultiTox-Fluor Cytotoxicity Assay - LYMP1-001 - Live Cells (AID 947).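 Note: 0% = DMSO only and full inhibition = tetraoctylammonium bromide control.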
Test [4] is described as follows: Cell Viability - LYMP1-003 - Assay at 24 hr (AID 963).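 Note: plate controls were DMSO only for no effect and tetraoctylammonium bromide positive control for full effect.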 The method in brief:
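Cytotoxicity is scored as a concentration-dependent fall in ATP-linked luciferase signal in human lymphoblastoid LYMP1-003 cells treated 24 hr at 37 C in complete culture medium.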

Test [5] addresses Estrogen receptor (Homo sapiens) (UniProt P03372). Nature of the test: qHTS assay for small molecule antagonists of estrogen receptor alpha signaling (AID 588513; active = well fitted curve in the direction sought with a large enough effect in the signal ratio, with a control signal flat, not every such curve was filed as active; the % refers to the signal ratio; note: % is set by controls: 0 for no effect and ±100 for the full control effect). The method in brief: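 ER-alpha-UAS-bla GripTite HEK 293 cells in medium with 2% charcoal/dextran-treated FBS were preincubated 4 h at 37 C, dosed with compound (1:2 titration), stimulated with 0.5nM 17-beta-estradiol for 18 h, then read by CCF4 beta-lactamase fluorescence.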
In general terms: In qHTS, concentration-response curves come from the screen itself.

Test [6] shares this target. Kind of test: qHTS assay for small molecule agonists of estrogen receptor alpha signaling (AID 588514; calls by dose curve;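 note: 0% = vehicle only and 100% = reference agonist; nearly all actives have a fitted effect of over 70% in size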). The method in brief:
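Efficacy is expressed against 20 nM 17-beta-estradiol (100%) and DMSO basal (0%); EC50 from Hill equation. Assay: beta-lactamase reporter in ER-alpha-UAS-bla HEK 293 cells, 18 h compound incubation, CCF4 detection.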

Test [7] addresses Peroxisome proliferator-activated receptor gamma (Homo sapiens) (UniProt P37231). Kind of test: qHTS assay for small molecule agonists of peroxisome proliferator-activated receptor gamma signaling (AID 588536; active = well fitted curve in the direction sought with a large enough effect in the signal ratio, with a control signal flat, not every such curve was filed as active; the % refers to the signal ratio;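 note: 0% = DMSO basal wells and 100% = rosiglitazone at 2 µM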). The essentials: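 Compound treatment: 16 h, 37 C, HEK293 GeneBLAzer cells. Detection: CCF4, 2 h RT. Values: Hill-fit EC50, efficacy as % of 2 uM rosiglitazone.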
Test [8] deals with Vitamin D3 receptor (Homo sapiens) (UniProt P11473). Nature of the test: qHTS assay for small molecule agonists of vitamin D receptor signaling (AID 588543; calls by dose curve;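 note: 0% = DMSO basal and 100% = reference agonist control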). The method in brief: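 GeneBLAzer VDR-UAS-bla HEK293T cells in 2% charcoal-stripped FBS medium were dosed with compound titrations for 16 h at 37 °C; CCF4 β-lactamase readout (405 nm ex, 460/530 nm em). EC50 and efficacy from Hill fits, normalized to 50 nM calcitriol (100%) and DMSO (0%).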
Vitamin D3 receptor (Homo sapiens), sequence (P11473 whole entry, looked up): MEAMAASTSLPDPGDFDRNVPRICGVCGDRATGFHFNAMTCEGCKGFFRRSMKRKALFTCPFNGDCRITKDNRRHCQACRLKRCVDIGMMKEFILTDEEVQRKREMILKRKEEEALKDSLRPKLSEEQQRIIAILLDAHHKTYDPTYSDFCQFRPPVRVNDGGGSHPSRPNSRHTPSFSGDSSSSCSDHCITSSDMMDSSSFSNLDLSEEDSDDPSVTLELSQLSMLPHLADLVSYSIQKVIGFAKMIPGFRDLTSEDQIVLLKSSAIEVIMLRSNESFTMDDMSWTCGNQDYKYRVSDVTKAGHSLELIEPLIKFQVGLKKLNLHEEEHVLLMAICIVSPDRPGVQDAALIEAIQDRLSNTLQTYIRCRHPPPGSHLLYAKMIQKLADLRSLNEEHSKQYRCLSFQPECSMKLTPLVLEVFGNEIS

Test [9] is described as follows: qHTS assay for small molecule agonists of retinoid X receptor alpha signaling (AID 588544; calls by dose curve;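 for activation: 0% = DMSO basal wells and 100% = reference agonist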). As to conditions: HEK293T RXRa-UAS-bla, beta-lactamase reporter, 18 h; 530 nm emission.
For test [10], the target named is Retinoic acid receptor RXR-alpha (Homo sapiens) (UniProt P19793). The test is described as above.
Retinoic acid receptor RXR-alpha (Homo sapiens), sequence (P19793 whole entry, looked up): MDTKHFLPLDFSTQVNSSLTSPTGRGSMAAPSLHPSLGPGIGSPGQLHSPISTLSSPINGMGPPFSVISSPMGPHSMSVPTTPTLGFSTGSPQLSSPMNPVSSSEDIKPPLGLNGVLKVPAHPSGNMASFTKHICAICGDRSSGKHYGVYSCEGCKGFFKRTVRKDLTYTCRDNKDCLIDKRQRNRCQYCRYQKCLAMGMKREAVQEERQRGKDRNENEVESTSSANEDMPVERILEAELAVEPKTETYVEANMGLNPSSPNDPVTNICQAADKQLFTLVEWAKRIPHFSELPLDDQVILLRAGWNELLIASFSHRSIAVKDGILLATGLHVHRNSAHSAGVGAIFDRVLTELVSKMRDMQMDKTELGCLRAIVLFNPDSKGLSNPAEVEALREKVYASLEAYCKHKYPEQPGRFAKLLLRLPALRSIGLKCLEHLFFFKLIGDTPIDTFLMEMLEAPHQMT
Test [11] addresses Voltage-gated inwardly rectifying potassium channel KCNH2 (Homo sapiens) (UniProt Q12809). Kind of test: qHTS Assay for Small Molecule Inhibitors of the Human hERG Channel Activity (AID 588834).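 Note: top concentration of the series differs between compounds; % is set by controls: 0 for no effect and ±100 for the full control effect; lower thallium flux fluorescence means stronger hERG block; nearly all actives have a fitted effect of over 50% in size.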 The method in brief: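 In hERG-transduced U2OS cells, dye-loaded for 1 hr at room temperature in dark, test compounds incubated 10 min at 37 °C before thallium stimulation. AC50 values derived by Hill modelling of concentration-response.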

Test [12] is described as follows: qHTS assay for small molecule activators of the p53 signaling pathway (AID 651743; active = well fitted activation curve with a large enough effect in the signal ratio, not every such curve was filed as active; the % refers to the signal ratio; note: % of control where 0% means no effect). As to conditions: HCT-116 p53RE-bla, beta-lactamase FRET ratio, 16 h; activation: stronger effect = higher value. The method in brief: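 Agonist-mode quantitative HTS in HCT-116 cells carrying a p53-response-element beta-lactamase reporter; 16 h compound treatment at 37 C, then FRET substrate loading for 2 h at room temperature and fluorescence read.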

Test [13] can be described thus: qHTS assay for small molecule disruptors of the mitochondrial membrane potential - 1 hr assay (AID 651754; calls by dose curve; note: % is set by controls: 0 for no effect and ±100 for the full control effect; nearly all actives have a fitted effect of over 35% in size). The method in brief:
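Loss of mitochondrial potential shifts the cationic dye from red mitochondrial aggregates to green cytoplasmic monomers. Cells (HepG2) are treated with compound for 1 hr before a 30 min dye incubation at 37C.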

A short description of test [14]: qHTS assay for small molecule disruptors of the mitochondrial membrane potential - 5 hr assay (AID 651755; calls by dose curve; note: % is set by controls: 0 for no effect and ±100 for the full control effect; nearly all actives have a fitted effect of over 40% in size). The essentials:
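Seed HepG2 overnight, add compound, incubate 5 hr at 37C and 5% CO2, stain 30 min with Mito-MPS, then measure monomer (490/535 nm) and aggregate (540/590 nm) fluorescence.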

The target of test [15] is Tumor necrosis factor (Homo sapiens) (UniProt P01375). Kind of test: qHTS assay to identify small molecules that stimulate Tumor Necrosis Factor-alpha (TNF-alpha) secretion (AID 651757; active = well fitted curve in the direction sought with a large enough effect in the signal ratio; the % refers to the signal ratio; note: 0% is about no effect). The essentials: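 Human monocytic THP-1 cells are plated, treated with compound and held at 37 C for 17 hrs. Labeled anti-TNF-alpha antibody mixture is then added; after 3 hr at room temperature, TR-FRET signal reports secreted TNF-alpha.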
Tumor necrosis factor (Homo sapiens), sequence (P01375 whole entry, looked up): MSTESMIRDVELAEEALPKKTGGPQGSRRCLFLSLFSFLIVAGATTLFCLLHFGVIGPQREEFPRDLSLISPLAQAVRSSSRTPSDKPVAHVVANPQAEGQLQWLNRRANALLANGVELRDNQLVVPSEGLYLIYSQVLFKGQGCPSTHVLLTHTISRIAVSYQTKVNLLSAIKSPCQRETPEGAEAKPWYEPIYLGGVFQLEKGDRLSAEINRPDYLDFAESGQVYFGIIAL

Test [16] can be described thus: qHTS assay for small molecule agonists of the antioxidant response element (ARE) signaling pathway measured by Nrf2-dependant transcriptional activity (AID 720636; active = well fitted curve in the direction sought with a large enough effect in the repeat runs; an effect the other way counts as inactive or inconclusive; note: % of control where 0% means no effect). The method in brief:
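Quantitative HTS format in HepG2 cells stably expressing an ARE-luciferase reporter; 16 hr compound treatment at 37 C, luciferase signal detected with ONE-Glo.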

A short description of test [17]: qHTS assay for small molecule antagonists of the retinoid-related orphan receptor gamma (ROR-gamma) signaling pathway - cell viability counter screen (AID 720652; active = well fitted curve in the direction sought with a large enough effect in the repeat runs; an effect the other way counts as inactive or inconclusive;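 note: CHO reporter cells with doxycycline-induced ROR-gamma expression; compound exposure lasted 16 hr before ATP read; % is set by controls: 0 for no effect and ±100 for the full control effect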). The essentials: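 Steps: seed CHO cells bearing TET-inducible ROR and ROR response element-luciferase; rest 5 hr at 37 C; add compound, then doxycycline; incubate 16 hr; add CellTiter-Glo and read luminescence as ATP-based viability.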

Test [18] is described as follows: qHTS assay for cell viability of the p53RE-bla HCT-116 cell line (AID 743292). Note: % is set by controls: 0 for no effect and ±100 for the full control effect; nearly all actives have a fitted effect of over 55% in size. The method in brief:
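Viability of compound-treated p53RE-bla HCT-116 cells is taken from ATP-dependent luciferase luminescence. Treatment lasts 16 h at 37 C after a 5 h settling period; detection follows 30 min at room temperature.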

Test [19] concerns the target Nuclear receptor subfamily 1 group I member 2 (Rattus norvegicus) (UniProt Q9R1A7). Kind of test: qHTS assay for small molecule activators of the rat pregnane X receptor (rPXR) signaling pathway (AID 651751; call rule not given here; note: 0% is about no effect). Conditions: rPXR reporter cells, luciferase (One-Glo), 24 h.
The nature of test [20]: qHTS assay for small molecule activators of the human pregnane X receptor (PXR) signaling pathway (AID 720659; call rule not given here; note: 0% is about no effect).

Nuclear receptor subfamily 1 group I member 2 (Rattus norvegicus), sequence (Q9R1A7 whole entry, looked up): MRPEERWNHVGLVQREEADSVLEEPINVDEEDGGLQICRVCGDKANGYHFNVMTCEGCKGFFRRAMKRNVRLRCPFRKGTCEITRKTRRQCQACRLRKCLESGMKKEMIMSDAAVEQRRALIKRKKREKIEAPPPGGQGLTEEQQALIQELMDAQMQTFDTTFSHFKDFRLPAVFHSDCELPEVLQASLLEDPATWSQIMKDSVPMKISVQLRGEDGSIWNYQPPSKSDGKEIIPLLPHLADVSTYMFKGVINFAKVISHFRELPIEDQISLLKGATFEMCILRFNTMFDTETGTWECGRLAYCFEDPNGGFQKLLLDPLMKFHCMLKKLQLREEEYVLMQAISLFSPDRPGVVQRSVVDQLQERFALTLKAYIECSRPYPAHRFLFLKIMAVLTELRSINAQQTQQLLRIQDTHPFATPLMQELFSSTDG
Estrogen receptor (Homo sapiens), sequence (P03372 whole entry, looked up): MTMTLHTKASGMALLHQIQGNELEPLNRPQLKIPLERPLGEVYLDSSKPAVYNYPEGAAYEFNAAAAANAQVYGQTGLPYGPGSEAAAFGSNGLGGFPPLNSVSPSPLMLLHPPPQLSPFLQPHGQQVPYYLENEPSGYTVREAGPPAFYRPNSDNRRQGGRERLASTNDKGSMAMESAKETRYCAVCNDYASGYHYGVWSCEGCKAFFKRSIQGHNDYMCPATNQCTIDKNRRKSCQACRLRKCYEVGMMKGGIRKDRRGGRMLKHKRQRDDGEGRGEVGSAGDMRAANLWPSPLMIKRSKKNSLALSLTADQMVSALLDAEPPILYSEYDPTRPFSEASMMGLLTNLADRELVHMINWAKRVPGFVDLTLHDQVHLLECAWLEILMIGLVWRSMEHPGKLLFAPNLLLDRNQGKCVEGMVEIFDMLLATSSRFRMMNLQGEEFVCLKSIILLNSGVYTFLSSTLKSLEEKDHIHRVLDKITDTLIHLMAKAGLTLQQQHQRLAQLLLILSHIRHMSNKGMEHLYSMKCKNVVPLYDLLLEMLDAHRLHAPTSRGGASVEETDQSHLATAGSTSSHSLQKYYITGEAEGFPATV
Voltage-gated inwardly rectifying potassium channel KCNH2 (Homo sapiens), sequence (Q12809 whole entry, looked up): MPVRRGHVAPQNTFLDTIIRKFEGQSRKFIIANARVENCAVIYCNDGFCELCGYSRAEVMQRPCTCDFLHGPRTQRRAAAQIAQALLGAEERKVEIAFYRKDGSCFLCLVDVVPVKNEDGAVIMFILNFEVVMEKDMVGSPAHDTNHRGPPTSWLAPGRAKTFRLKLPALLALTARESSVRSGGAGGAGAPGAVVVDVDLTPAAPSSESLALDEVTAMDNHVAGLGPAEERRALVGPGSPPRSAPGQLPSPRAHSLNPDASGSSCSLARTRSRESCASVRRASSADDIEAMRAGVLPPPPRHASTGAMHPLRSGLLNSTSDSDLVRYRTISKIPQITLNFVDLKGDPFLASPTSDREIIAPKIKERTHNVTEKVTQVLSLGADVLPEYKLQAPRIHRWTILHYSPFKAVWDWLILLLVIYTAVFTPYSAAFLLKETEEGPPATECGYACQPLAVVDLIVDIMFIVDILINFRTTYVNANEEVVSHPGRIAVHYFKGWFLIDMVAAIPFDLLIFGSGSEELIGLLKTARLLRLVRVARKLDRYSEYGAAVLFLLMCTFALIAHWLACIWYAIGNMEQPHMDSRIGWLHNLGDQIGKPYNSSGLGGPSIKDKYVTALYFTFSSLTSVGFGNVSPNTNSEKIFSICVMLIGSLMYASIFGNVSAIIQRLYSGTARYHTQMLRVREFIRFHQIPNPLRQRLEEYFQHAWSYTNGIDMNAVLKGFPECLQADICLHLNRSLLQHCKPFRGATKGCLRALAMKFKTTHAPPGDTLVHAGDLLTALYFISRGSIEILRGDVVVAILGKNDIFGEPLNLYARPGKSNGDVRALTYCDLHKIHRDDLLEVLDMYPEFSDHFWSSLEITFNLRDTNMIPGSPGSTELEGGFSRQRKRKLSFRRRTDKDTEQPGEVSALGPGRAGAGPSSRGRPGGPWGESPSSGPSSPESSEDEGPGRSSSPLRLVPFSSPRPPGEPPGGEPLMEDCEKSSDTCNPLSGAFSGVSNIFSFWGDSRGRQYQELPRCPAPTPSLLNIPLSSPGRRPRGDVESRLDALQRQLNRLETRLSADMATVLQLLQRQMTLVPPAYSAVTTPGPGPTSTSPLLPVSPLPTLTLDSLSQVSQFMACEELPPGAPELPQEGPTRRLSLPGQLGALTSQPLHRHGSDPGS
Peroxisome proliferator-activated receptor gamma (Homo sapiens), sequence (P37231 whole entry, looked up): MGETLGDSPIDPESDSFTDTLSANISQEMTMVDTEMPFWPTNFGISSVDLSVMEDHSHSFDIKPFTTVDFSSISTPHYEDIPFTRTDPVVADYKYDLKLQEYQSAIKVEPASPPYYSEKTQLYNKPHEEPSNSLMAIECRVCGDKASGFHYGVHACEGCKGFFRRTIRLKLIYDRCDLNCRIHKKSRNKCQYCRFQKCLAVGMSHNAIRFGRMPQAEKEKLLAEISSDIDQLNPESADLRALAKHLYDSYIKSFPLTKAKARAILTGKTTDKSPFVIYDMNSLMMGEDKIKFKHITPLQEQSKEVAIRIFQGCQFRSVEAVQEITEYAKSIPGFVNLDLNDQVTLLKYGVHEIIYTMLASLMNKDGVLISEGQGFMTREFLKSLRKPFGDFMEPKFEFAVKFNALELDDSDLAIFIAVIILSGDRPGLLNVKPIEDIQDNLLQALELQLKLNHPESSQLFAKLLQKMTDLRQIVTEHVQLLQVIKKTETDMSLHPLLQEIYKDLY

Consider `Cc1ccccc1C`, for which the caspase-3 activation in [1] is 3.87% (inactive) and 7.19% (inactive). Further, the Potency result in [2], in [3], in test [4], in [5], in test [6] and in test [11] was “inactive” each time. Moreover, the Potency entry in test [13], in test [14], in [16], in test [17] and in test [18] was “inactive” throughout. In addition, the result in test [7], in test [8], in test [10], in test [15] and in test [20] was inactive. Besides, the max response in test [9] was -0.877% and 16.9%; in test [19], -1.06% (inactive) and 4.02% (inactive). In addition, the activation in test [12] was -3.02% (inactive) and -3.15% (inactive).
Regarding `O=NO`, the caspase-3 activation in test [1] is -1.69% (inactive) and 0.278% (inactive). The Potency result in test [2], in test [3], in test [4], in test [11], in [13] and in test [14] was “inactive” throughout. For the same compound, the Potency result in test [16], in test [17] and in test [18] was “inactive” each time. Also, the compound was called inactive in [7], in test [8], in test [10], in [15] and in [20]. In addition, the max response is -10.7% and -17.9% in test [9]; 3.2% (inactive) and 1.29% (inactive) in test [19].
With `C1OCOCO1`, in [1], the caspase-3 activation was 2.97% (inactive). In addition, the Potency result in [2], in test [3], in test [4], in test [11], in [13] and in test [14] was “inactive” throughout. For the same compound, the Potency entry in [16], in test [17] and in test [18] was “inactive” each time. Also, the compound was classed as inactive in [7], in test [10], in [15] and in test [20]. The max response was -5.21% in test [9] and -2.23% (inactive) in [19]. The activation in test [12] was -3.32% (inactive).
For `C/C=C\c1ccc(OC)cc1`, in test [1], the caspase-3 activation was -0.717% (inactive). The Potency entry in test [2], in [3], in test [4], in test [11], in test [16] and in test [17] was “inactive” in each case. For the same compound, the Potency result in test [18] was “inactive”. Moreover, the call in [7], in test [10], in test [15] and in test [20] was inactive. Moreover, the results for the max response in [9] and in test [19] were -9.52% and 5.64% (inactive), respectively.
